Test results: PubChem BioAssay AID1851 (National Center for Advancing Translational Sciences (NCATS), 2009)
About 5,700 (36%) of roughly 16,000 compounds were called active. Not shown: some 24% with an inconclusive outcome. Some of the results follow. Values without a mark were called inactive. Calls come from the whole dose curve; as a rule, active = well fitted curve in the direction sought with a large enough effect; inconclusive = small, poorly fitted or top-dose-only effect, or effect the other way; inactive = no such curve, though single readings can be large or run the other way.

Biological target: Cytochrome P450 1A2 (Homo sapiens) (UniProt P05177)
Sequence (P05177 whole entry, looked up): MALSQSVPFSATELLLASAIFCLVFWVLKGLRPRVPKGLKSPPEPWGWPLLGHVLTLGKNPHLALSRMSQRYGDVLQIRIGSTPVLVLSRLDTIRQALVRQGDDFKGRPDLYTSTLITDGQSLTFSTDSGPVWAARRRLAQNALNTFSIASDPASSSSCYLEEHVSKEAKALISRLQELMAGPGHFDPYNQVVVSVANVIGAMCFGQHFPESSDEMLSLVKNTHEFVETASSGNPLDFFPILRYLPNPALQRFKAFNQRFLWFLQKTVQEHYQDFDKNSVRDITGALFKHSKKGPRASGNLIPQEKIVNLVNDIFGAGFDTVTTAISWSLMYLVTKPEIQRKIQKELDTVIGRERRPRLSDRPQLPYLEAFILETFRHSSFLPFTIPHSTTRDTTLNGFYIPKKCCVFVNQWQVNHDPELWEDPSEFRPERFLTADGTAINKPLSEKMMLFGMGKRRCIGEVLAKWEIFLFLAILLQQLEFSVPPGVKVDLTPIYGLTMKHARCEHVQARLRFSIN
Assay: Cytochrome panel assay with activity outcomes
Conditions: recombinant CYP, pro-luciferin dealkylation, luminescence, p450-cyp1a2; series mostly up to 57.1 µM; activity, negative = inhibition: at the top concentration
% is set by controls: 0 for no effect and ±100 for the full control effect.

Row | Compound | activity, negative = inhibition | AC50
1 | CCOC(=O)C(=CNc1cccc(C)c1C)C(=O)OCC | -19.1% | 
2 | CC(C)c1ccccc1-n1c(SCC(=O)N2CCN(c3ccccc3)CC2)nnc1-c1cccnc1 | -23.2% | 
3 | COc1cccc(N=c2oc3c(C)ncc(CO)c3cc2C(N)=O)c1 |  | 4.47 µM (active)
4 | O=C(Nc1nnc(COc2ccc(Cl)cc2)s1)c1ccc([N+](=O)[O-])cc1 |  | inactive
5 | COc1ccc(CCNC(=O)C2CCN(S(=O)(=O)c3cccc4nsnc34)CC2)cc1OC | -0.953% | 
6 | COc1ccc(OC[C@@H](CO)OC)cc1 | -13.3% [at 11.4 µM] | 
7 | COC(=O)c1c(C)[nH]c(O)c1C=Nc1ccc(C(C)C)cc1 |  | 5.62 µM (active)
8 | CCCCN=C1N/C(=C\c2ccco2)C(=O)N1c1ccccc1 |  | 2 µM (active)
9 | O=c1c(-c2ccccc2)nc2cnc(N3CCOCC3)nc2n1C1CC1 |  | 3.16 µM (active)
10 | O=C(OC1CCN(c2ccc([N+](=O)[O-])cc2)CC1)c1ccccc1 | -6.58% | 
11 | O=C(O)CN1CCN(Cc2ccccc2)C1=O | -26.6% | 
12 | C[C@@H]1Cc2ccccc2N1NC(=O)c1ccc(Cl)c(S(N)=O)c1 (stereo not given in full) | -11.4% [at 25.6 µM] | 
13 | O=c1c(-c2cccc(F)c2)nc2cncnc2n1C1CC1 |  | 1.58 µM (active)
14 | CC(C)(C)N1C(=O)[C@H]2[C@H]3[C@H](O)[C@H](O)C/C(=N/OC[C@@H](O)COCc4ccco4)[C@H]3CC[C@@H]2C1=O | -7.06% [at 11.4 µM] | 
15 | Cc1ccc(-c2nnc(-c3ccc(NC(=O)c4cccs4)cc3)o2)cc1 | -23.1% | 
16 | COc1ncc2nc(-c3ccc(F)cc3)c(=O)n(CCc3ccccc3)c2n1 |  | 0.398 µM (active)
17 | C=CC[C@@H]1C=C[C@H](ON=C(C)C)[C@H](CO)O1 | 3.87% [at 11.4 µM] | 
18 | CCCOc1ccc(C(=O)NNC(=S)NC(=O)CC)cc1 | -5.86% | 
19 | CN(C)c1ccc(-c2cncnc2Nc2ccc(F)cc2)cc1 |  | 0.501 µM (active)
20 | COc1ccc(/C=C/c2ccncc2)cc1 |  | 1.26 µM (active)
21 | O=C(COC(=O)c1cccc(S(=O)(=O)N2CCN(c3ccccc3)CC2)c1)NCc1ccco1 | -14.6% | 
22 | CCOc1ccc(-c2c[n+](=O)c3c(n2[O-])CCCC3)c(OCC)c1 | -21% | 
23 | CO[C@H]1COC(=O)C/C=C\[C@@H](C)[C@H](OC)COC(=O)CCC[C@@H]1C | -5.95% [at 11.4 µM] | 
24 | COC(=O)N1CCC2(CC1)CCN(c1ncccn1)CC2 | 6.95% | 
25 | Nc1nnc(SCCOc2cccc(Br)c2)s1 |  | 5.01 µM (active)
26 | O=c1c(O)c(-c2cc(O)c(O)c(O)c2)oc2cc(O)cc(O)c12 |  | 5.01 µM (active)
27 | c1csc(CNc2ncncc2-c2ccoc2)c1 |  | 2 µM (active)
28 | COc1ccc(O[C@H]2C=C[C@@H](c3ccccc3)O[C@@H]2CO/N=C(\C)CCN2CCc3nc(-c4ccccc4)c(-c4ccccc4)cc3C2)cc1 | -6.98% [at 11.4 µM] | 

Row | Compound | activity, negative = inhibition | AC50
29 | C#CCOCCCC(=O)O | -1.25% [at 11.4 µM] | 
30 | C/C(O)=C\c1nc2ccccc2oc1=O | -19.9% | 
31 | CCOc1ccc(N2C(=O)CS/C2=N/NC(=O)COc2ccc3ccccc3c2)cc1 |  | 14.1 µM (active)
32 | CCOC(=O)CC(=O)CSc1nc(-c2cccnc2)cc(C)c1C#N |  | 10 µM (active)
33 | C/C(CCN1CCCCc2nc(C)c(C)cc21)=N\OC[C@@H](C)[C@H](OCc1ccccc1)C(C)C | -4.06% [at 11.4 µM] | 
34 | COc1ccc(NC(=O)CC#N)cc1OC |  | 15.8 µM (active)
35 | CCc1ccc(OCCCC(=O)Nc2ccc(N3CCCCC3)cc2)cc1 | -6.6% | 
36 | O=c1c2ccccc2nc2n1CCc1c-2[nH]c2ccccc12 |  | 0.316 µM (active)
37 | C[C@H]1[C@H](C)OC(=O)C[C@H](O)C[C@H](O)C[C@H](O)CC[C@H](O)[C@H](O)CC(=O)C[C@H](O)[C@H](C(=O)O)[C@H](O)C[C@H](O[C@@H]2O[C@@H](C)[C@H](O)[C@@H](N)[C@@H]2O)C=CC=CC=CC=CCCC=CC=C[C@@](C)(O)[C@H]1O | 12.4% [at 11.4 µM] | 
38 | COc1ccccc1CNc1ncnc2ccc(-c3cccnc3)cc12 |  | 0.316 µM (active)
39 | COc1ccc(-c2nc3cnc(N4CCN(C)CC4)nc3n(CCc3ccccc3)c2=O)cc1 | -5.93% | 
40 | Cn1c(SCC(=O)c2ccc3c(c2)Cc2ccccc2-3)nnc1-c1ccccc1 |  | 6.31 µM (active)
41 | Cn1sc(NC(=O)c2ccccc2)nc1=O | -23% | 
42 | CCCCn1nc2cc(C(=O)NCc3ccc(C(F)(F)F)cc3C(F)(F)F)ccc2c1OCC | -4.35% | 
43 | N[C@H](Cn1ccc(=O)n(Cc2ccccc2C(=O)O)c1=O)C(=O)O |  | inactive
44 | CCOC(=O)c1oc2nc(CC(C)C)c3c(c2c1N)CCC3 |  | 0.891 µM (active)
45 | CS(=O)(=O)N1CCC2(CC1)CN(c1cccc(-c3ccccc3)c1)C2 |  | 5.01 µM (active)
46 | C/C(CCC(=O)OC[C@@H]1O[C@H](C#Cc2ccccc2)C=C[C@@H]1Oc1ccc(C)cc1)=N/O[C@@H](C)CN1CCCCc2nc(C)c(C)cc21 | -3.03% [at 11.4 µM] | 
47 | O=C(O)CN(CCOCCOCCN(CC(=O)O)CC(=O)O)CC(=O)O | -12.6% | 
48 | COc1ccc(C(=O)N2CCC3(CCCN(CC(C)C)C3)CC2)cc1 | -16.6% | 
49 | Cc1ccc(S(=O)(=O)N[C@H]2COC(=O)C/C=C\[C@H](C)[C@@H](NS(=O)(=O)c3ccc(C)cc3)COC(=O)C/C=C\[C@@H]2C)cc1 | -10.6% [at 11.4 µM] | 
50 | CC(C)(C)NC(=O)CSC(=Nc1ccc(F)cc1)NC#N |  | 2.51 µM (active)
51 | CCCCCCCCCCCCC/C=C\[C@@H](O)[C@H](CO)NC(C)=O |  | 20 µM (active)
52 | Cc1ccc(C2CC(=O)c3cnc(N4CCc5ccccc5C4)nc3C2)cc1 (stereo not given) | -13.4% | 
53 | CCOC(=O)c1oc2ccccc2c1NC(=O)c1cc(OC)cc(OC)c1 |  | 0.794 µM (active)
54 | CCN(CC)Cc1c(O)ccc2c(=O)c(Oc3ccccc3OC)coc12 | 39.3% | 
55 | CC1=CC(=O)CC(C)(C)[C@]1(O)/C=C\C(C)=C\C(=O)O | -7.1% [at 11.4 µM] | 
